Here are results for 2 sequences from PMC7862700, “An all-to-all approach to the identification of sequence-specific readers for epigenetic DNA modifications on cytosine”.

Common to all, as to experiment: DAPPL (digital affinity profiling via proximity ligation, sequencing); 10 mM Tris-HCl pH 7.5, 50 mM NaCl, 1 mM DTT, 4% glycerol, room temperature, 30 min; GST-TFs on glutathione beads, 16-mer random dsDNA library, 0.1% formaldehyde crosslink after washing; high values mean tight binding
Holding throughout (conditions): protein: recombinant; tags: N-terminal GST; dsDNA, one strand shown

Assay [1] addresses T1, FLI1 (Homo sapiens, UniProt Q01543 1-452).
T1 sequence: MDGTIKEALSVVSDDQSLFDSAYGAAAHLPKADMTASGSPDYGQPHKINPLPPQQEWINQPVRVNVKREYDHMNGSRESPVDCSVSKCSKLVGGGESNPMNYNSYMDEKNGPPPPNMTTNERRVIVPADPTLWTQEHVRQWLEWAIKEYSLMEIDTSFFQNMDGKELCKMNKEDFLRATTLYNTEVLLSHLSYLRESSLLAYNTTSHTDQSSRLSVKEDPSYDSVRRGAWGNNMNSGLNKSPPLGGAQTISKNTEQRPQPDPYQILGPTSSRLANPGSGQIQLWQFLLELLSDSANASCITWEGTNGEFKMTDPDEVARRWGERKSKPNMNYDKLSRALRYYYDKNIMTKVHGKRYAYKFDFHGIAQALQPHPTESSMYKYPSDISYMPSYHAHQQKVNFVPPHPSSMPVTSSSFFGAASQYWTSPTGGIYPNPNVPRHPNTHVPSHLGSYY
Summed up:
(§1)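 Each value of binding signal is a hexamer's read frequency for a factor divided by the same hexamer's frequency in the tag-only sample. Barcoded, bead-captured GST fusions of human transcription factors made in yeast were pooled with that sample and incubated with 200 nmole of a random double-stranded 16-mer DNA library in Tris/NaCl/DTT/glycerol buffer at room temperature for 30 min. Washing, 0.1% formaldehyde crosslinking, proximity ligation, PCR and Illumina NextSeq500 sequencing followed.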

The target in assay [2] is T2, ELK1 (Homo sapiens, UniProt P19419 1-428).
T2 sequence: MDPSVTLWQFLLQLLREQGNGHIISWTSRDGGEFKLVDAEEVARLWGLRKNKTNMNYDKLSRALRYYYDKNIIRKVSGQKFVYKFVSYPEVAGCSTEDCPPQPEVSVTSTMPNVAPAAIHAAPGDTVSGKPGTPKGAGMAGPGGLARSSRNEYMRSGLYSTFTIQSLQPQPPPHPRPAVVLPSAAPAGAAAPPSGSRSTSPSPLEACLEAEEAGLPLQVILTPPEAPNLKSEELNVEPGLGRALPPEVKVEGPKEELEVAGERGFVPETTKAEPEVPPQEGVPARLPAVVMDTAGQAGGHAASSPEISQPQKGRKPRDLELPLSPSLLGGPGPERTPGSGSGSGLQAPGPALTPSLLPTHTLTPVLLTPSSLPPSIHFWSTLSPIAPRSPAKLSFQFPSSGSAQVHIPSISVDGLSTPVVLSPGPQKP
The method in brief: as §1

The target in assay [3] is ELF1 (Homo sapiens, UniProt P32519 1-619). Summed up:
as §1

For assay [4], the target named is SPI1 (Homo sapiens, UniProt P17947 1-270). Summed up:
as §1

The target in assay [5] is T3, ELK3 (Homo sapiens, UniProt P41970 1-407).
T3 sequence: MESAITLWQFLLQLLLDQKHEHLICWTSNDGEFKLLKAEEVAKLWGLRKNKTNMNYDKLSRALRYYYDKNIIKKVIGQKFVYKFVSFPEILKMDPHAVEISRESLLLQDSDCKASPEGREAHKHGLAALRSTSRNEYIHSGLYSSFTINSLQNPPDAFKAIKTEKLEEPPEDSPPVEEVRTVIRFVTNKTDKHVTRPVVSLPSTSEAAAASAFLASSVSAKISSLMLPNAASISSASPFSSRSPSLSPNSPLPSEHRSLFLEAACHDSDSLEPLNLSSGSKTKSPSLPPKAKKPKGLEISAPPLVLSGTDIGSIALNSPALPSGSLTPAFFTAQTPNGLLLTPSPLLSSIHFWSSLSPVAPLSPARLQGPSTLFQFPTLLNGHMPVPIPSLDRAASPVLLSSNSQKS
Summed up: as §1

The target in assay [6] is T4, ELK4 (Homo sapiens, UniProt P28324-2 1-405).
T4 sequence: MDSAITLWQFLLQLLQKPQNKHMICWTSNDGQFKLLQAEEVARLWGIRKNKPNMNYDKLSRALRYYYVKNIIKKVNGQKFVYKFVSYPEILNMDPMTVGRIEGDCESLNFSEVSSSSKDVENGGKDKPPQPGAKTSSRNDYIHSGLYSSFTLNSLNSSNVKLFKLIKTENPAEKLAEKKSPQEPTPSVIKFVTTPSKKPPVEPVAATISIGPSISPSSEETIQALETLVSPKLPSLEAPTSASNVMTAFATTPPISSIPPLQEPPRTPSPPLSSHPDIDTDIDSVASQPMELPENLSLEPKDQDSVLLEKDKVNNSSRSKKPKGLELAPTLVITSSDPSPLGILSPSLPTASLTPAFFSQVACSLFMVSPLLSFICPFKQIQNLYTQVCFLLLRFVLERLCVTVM
Summed up:
as §1

The target in assay [7] is T5, ETV2 (Homo sapiens, UniProt O00321 1-342).
T5 sequence: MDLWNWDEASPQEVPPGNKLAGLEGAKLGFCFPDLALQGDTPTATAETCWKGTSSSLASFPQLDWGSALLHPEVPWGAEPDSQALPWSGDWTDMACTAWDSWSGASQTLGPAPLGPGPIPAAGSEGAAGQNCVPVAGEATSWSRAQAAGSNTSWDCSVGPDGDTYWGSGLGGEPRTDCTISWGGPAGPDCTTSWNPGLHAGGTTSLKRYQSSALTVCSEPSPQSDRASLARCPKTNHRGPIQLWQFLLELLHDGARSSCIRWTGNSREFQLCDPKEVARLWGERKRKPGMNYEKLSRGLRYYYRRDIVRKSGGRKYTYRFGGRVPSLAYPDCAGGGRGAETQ
The method in brief:
as §1

In assay [8] the target is T6, ETV3L (Homo sapiens, UniProt Q6ZN32 1-361).
T6 sequence: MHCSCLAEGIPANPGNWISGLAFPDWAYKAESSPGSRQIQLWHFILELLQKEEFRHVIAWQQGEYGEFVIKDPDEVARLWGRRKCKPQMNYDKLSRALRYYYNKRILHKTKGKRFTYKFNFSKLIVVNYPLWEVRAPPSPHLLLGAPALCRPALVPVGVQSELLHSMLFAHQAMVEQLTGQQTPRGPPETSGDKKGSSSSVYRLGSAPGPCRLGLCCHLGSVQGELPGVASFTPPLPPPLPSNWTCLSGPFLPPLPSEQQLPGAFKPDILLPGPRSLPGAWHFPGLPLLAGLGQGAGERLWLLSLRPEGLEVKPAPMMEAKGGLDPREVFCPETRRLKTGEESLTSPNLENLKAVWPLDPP
The method in brief:
as §1

In assay [9] the target is T7, ETS2 (Homo sapiens, UniProt P15036 1-469).
T7 sequence: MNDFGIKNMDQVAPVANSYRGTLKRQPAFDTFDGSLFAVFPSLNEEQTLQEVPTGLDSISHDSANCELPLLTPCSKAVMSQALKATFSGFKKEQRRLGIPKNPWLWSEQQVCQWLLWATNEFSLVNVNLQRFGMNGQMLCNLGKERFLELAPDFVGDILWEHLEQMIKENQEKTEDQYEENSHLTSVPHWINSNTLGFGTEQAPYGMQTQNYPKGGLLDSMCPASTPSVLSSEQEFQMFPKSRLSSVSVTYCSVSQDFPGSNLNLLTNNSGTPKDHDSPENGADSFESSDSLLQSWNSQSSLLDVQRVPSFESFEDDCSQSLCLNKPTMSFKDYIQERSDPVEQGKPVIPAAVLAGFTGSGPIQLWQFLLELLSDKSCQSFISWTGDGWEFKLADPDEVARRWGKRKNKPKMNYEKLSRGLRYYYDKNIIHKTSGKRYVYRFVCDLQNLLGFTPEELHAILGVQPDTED
Summed up: as §1

Assay [10] addresses T8, ETV7 (Homo sapiens, UniProt Q9Y603 1-341).
T8 sequence: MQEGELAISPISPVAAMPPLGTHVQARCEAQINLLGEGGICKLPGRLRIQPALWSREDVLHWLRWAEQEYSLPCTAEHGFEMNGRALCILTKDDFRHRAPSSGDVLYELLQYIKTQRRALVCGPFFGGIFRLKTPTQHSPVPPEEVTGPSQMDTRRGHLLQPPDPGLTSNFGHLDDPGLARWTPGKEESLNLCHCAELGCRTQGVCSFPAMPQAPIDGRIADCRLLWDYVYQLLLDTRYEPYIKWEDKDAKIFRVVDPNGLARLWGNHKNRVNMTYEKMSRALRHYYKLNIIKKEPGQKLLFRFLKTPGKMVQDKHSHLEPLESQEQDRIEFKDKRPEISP
The method in brief:
as §1

Assay [11] has as its target T9, ELF5 (Homo sapiens, UniProt Q9UKW6-2 1-255).
T9 sequence: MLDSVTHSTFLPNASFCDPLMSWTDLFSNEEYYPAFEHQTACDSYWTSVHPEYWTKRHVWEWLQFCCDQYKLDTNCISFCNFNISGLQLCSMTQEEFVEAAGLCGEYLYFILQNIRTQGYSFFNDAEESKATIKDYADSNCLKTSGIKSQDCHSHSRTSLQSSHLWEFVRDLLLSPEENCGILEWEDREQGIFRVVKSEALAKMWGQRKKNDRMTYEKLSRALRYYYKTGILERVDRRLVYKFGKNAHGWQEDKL
The method in brief:
as §1

For assay [12], the target named is T10, ETV3 (Homo sapiens, UniProt P41162-2 1-143).
T10 sequence: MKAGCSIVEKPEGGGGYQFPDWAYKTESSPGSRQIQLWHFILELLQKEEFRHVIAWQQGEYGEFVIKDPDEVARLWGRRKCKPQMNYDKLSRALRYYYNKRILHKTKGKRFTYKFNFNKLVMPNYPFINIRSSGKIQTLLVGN
Summed up: as §1

The target in assay [13] is ETV6 (Homo sapiens, UniProt P41212 1-452). The method in brief: as §1
Assay [14] has as its target T11, EHF (Homo sapiens, UniProt Q9NZC4 1-300).
T11 sequence: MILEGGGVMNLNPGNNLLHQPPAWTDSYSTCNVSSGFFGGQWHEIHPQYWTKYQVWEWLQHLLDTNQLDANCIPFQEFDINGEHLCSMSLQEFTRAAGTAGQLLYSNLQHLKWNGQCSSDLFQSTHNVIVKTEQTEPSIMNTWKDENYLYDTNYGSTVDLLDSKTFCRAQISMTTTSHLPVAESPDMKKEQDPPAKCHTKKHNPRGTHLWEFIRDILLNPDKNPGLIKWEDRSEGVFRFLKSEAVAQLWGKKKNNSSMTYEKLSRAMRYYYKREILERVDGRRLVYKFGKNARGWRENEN
Summed up: as §1

Chain of ETV6 (P41212 whole entry): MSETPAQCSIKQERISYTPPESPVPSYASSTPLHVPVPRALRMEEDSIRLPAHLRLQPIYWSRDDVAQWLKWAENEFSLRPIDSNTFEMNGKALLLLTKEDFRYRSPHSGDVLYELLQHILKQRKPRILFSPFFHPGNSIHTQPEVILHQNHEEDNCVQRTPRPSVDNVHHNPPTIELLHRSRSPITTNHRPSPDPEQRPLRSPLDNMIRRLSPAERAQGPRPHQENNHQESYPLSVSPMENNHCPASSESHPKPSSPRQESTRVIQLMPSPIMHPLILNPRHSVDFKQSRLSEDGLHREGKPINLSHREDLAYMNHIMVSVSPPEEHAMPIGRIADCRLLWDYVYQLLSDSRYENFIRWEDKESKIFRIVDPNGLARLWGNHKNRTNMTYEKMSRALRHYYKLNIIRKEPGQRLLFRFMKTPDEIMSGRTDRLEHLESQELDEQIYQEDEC
Chain of ELF1 (P32519 whole entry): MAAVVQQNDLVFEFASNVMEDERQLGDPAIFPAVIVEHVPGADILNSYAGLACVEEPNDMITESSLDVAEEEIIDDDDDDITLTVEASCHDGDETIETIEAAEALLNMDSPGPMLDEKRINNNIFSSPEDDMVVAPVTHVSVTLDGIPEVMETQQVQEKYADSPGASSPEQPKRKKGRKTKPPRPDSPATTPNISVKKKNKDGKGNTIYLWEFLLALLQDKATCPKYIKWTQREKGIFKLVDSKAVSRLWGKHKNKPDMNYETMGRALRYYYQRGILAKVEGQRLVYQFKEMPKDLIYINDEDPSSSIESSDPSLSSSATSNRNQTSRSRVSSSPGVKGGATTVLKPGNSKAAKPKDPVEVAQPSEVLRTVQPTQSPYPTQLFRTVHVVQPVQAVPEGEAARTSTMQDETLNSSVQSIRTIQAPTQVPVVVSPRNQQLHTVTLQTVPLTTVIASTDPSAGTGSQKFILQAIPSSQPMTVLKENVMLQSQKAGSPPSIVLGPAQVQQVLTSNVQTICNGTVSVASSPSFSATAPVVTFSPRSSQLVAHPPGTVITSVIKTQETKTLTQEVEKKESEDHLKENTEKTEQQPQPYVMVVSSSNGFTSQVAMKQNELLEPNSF

Consider GACACT, for which the binding signal in [1] was 1.01 fold enrichment (6-mer frequency, TF over GST control); in assay [2], 1.02 fold enrichment (6-mer frequency, TF over GST control); in assay [3] it was 1.03 fold enrichment (6-mer frequency, TF over GST control); in assay [4], 1.02 fold enrichment (6-mer frequency, TF over GST control); in [5], 1.06 fold enrichment (6-mer frequency, TF over GST control); in assay [6], 1.05 fold enrichment (6-mer frequency, TF over GST control). Also, the binding signal was 1.1 fold enrichment (6-mer frequency, TF over GST control) in assay [7]; 1.08 fold enrichment (6-mer frequency, TF over GST control) in assay [8]; 1.05 fold enrichment (6-mer frequency, TF over GST control) in [9]; 1.04 fold enrichment (6-mer frequency, TF over GST control) in assay [10]; 1.05 fold enrichment (6-mer frequency, TF over GST control) in assay [11]; 1.03 fold enrichment (6-mer frequency, TF over GST control) in [12]. Moreover, in assay [13], the binding signal was 1.13 fold enrichment (6-mer frequency, TF over GST control).
With CATCAG, the binding signal in [1] was 1 fold enrichment (6-mer frequency, TF over GST control); in assay [2], 1.04 fold enrichment (6-mer frequency, TF over GST control); in [14], 1.03 fold enrichment (6-mer frequency, TF over GST control); in assay [5], 1.06 fold enrichment (6-mer frequency, TF over GST control); in assay [6], 1.06 fold enrichment (6-mer frequency, TF over GST control); in assay [9], 1 fold enrichment (6-mer frequency, TF over GST control).
